Laboratory results published in the supplement of paper PMC4466140.

The binders below were run against AgAbp1 (assay: SPOT peptide array binding signal intensity (averaged, normalized) (arbitrary units (background-subtracted, floor 0; scale differs between SH3 domains)); higher = stronger binding of the SH3 domain to the peptide).
How it was run: (§1)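 Four yeast species supplied the SH3 domains, which were expressed as GST fusions in E. coli BL21(DE3) and purified on glutathione Sepharose. Incubation with cellulose membranes carrying synthetic 15-mer peptides, cysteines exchanged for serines, ran overnight at 4°C at 10 μg/ml in TBS-based blocking buffer. Binding signal is reported as normalized, background-subtracted spot intensity averaged over replicates, in arbitrary units not shared between domains.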

Binder | SPOT peptide array binding signal intensity
RKNRAPPQRPRFNRE | 777

These binders were tested against AgBbc1 in the same assay as above.
How it was run: as §1

Binder | SPOT peptide array binding signal intensity
RKNRAPPQRPRFNRE | 536

The binders below were run against AgBem1-D1 in the same assay as above.
How it was run: as §1

Binder | SPOT peptide array binding signal intensity
RKNRAPPQRPRFNRE | 379

The binders below were run against AgBzz1-D1 in the same assay as above.
How it was run: as §1

Binder | SPOT peptide array binding signal intensity
RKNRAPPQRPRFNRE | 248

What follows are binders tested against AgBzz1-D2 in the same assay as above.
How it was run: as §1

Binder | SPOT peptide array binding signal intensity
RKNRAPPQRPRFNRE | 220

What follows are binders tested against AgCyk3 in the same assay as above.
How it was run: as §1

Binder | SPOT peptide array binding signal intensity
RKNRAPPQRPRFNRE | 7

Each binder was assayed against AgFus1 in the same assay as above.
How it was run: as §1

Binder | SPOT peptide array binding signal intensity
RKNRAPPQRPRFNRE | 404

Each binder was assayed against AgHof1 in the same assay as above.
How it was run: as §1

Binder | SPOT peptide array binding signal intensity
RKNRAPPQRPRFNRE | 117

The binders below were run against AgHse1 in the same assay as above.
How it was run: as §1

Binder | SPOT peptide array binding signal intensity
RKNRAPPQRPRFNRE | 469

These binders were tested against AgLsb1 in the same assay as above.
How it was run: as §1

Binder | SPOT peptide array binding signal intensity
RKNRAPPQRPRFNRE | 267

Each binder was assayed against AgLsb4 in the same assay as above.
How it was run: as §1

Binder | SPOT peptide array binding signal intensity
RKNRAPPQRPRFNRE | 71

Each binder was assayed against AgMyo5 in the same assay as above.
How it was run: as §1

Binder | SPOT peptide array binding signal intensity
RKNRAPPQRPRFNRE | 2.5

The binders below were run against AgNbp2 in the same assay as above.
How it was run: as §1

Binder | SPOT peptide array binding signal intensity
RKNRAPPQRPRFNRE | 1890

What follows are binders tested against AgRvs167 in the same assay as above.
How it was run: as §1

Binder | SPOT peptide array binding signal intensity
RKNRAPPQRPRFNRE | 8.33

What follows are binders tested against AgSho1 in the same assay as above.
How it was run: as §1

Binder | SPOT peptide array binding signal intensity
RKNRAPPQRPRFNRE | 47.5

The binders below were run against AgSla1-D1-D2 in the same assay as above.
How it was run: as §1

Binder | SPOT peptide array binding signal intensity
RKNRAPPQRPRFNRE | 320

What follows are binders tested against AgSla1-D3 in the same assay as above.
How it was run: as §1

Binder | SPOT peptide array binding signal intensity
RKNRAPPQRPRFNRE | 39.2

These binders were tested against CaAbp1-D1 in the same assay as above.
How it was run: as §1

Binder | SPOT peptide array binding signal intensity
RKNRAPPQRPRFNRE | 976

What follows are binders tested against CaAbp1-D2 in the same assay as above.
How it was run: as §1

Binder | SPOT peptide array binding signal intensity
RKNRAPPQRPRFNRE | 788

The binders below were run against CaBbc1 in the same assay as above.
How it was run: as §1

Binder | SPOT peptide array binding signal intensity
RKNRAPPQRPRFNRE | 945

What follows are binders tested against CaBem1-D1 in the same assay as above.
How it was run: as §1

Binder | SPOT peptide array binding signal intensity
RKNRAPPQRPRFNRE | 39

These binders were tested against CaBzz1-D1 in the same assay as above.
How it was run: as §1

Binder | SPOT peptide array binding signal intensity
RKNRAPPQRPRFNRE | 2100

Each binder was assayed against CaBzz1-D2 in the same assay as above.
How it was run: as §1

Binder | SPOT peptide array binding signal intensity
RKNRAPPQRPRFNRE | 1120

Each binder was assayed against CaCyk3 in the same assay as above.
How it was run: as §1

Binder | SPOT peptide array binding signal intensity
RKNRAPPQRPRFNRE | 642

Each binder was assayed against CaFus1 in the same assay as above.
How it was run: as §1

Binder | SPOT peptide array binding signal intensity
RKNRAPPQRPRFNRE | 706

What follows are binders tested against CaHof1 in the same assay as above.
How it was run: as §1

Binder | SPOT peptide array binding signal intensity
RKNRAPPQRPRFNRE | 0.5

The binders below were run against CaHse1 in the same assay as above.
How it was run: as §1

Binder | SPOT peptide array binding signal intensity
RKNRAPPQRPRFNRE | 89.8

What follows are binders tested against CaLsb1 in the same assay as above.
How it was run: as §1

Binder | SPOT peptide array binding signal intensity
RKNRAPPQRPRFNRE | 7

What follows are binders tested against CaLsb4 in the same assay as above.
How it was run: as §1

Binder | SPOT peptide array binding signal intensity
RKNRAPPQRPRFNRE | 646

Each binder was assayed against CaMyo5 in the same assay as above.
How it was run: as §1

Binder | SPOT peptide array binding signal intensity
RKNRAPPQRPRFNRE | 9.25

These binders were tested against CaNbp2 in the same assay as above.
How it was run: as §1

Binder | SPOT peptide array binding signal intensity
RKNRAPPQRPRFNRE | 1020

The binders below were run against CaRvs167 in the same assay as above.
How it was run: as §1

Binder | SPOT peptide array binding signal intensity
RKNRAPPQRPRFNRE | 26.5

These binders were tested against CaRvs167-3 in the same assay as above.
How it was run: as §1

Binder | SPOT peptide array binding signal intensity
RKNRAPPQRPRFNRE | 28.5

These binders were tested against CaSho1 in the same assay as above.
How it was run: as §1

Binder | SPOT peptide array binding signal intensity
RKNRAPPQRPRFNRE | 117

The binders below were run against CaSla1-D1-D2 in the same assay as above.
How it was run: as §1

Binder | SPOT peptide array binding signal intensity
RKNRAPPQRPRFNRE | 752

The binders below were run against CaSla1-D3 in the same assay as above.
How it was run: as §1

Binder | SPOT peptide array binding signal intensity
RKNRAPPQRPRFNRE | 15

Each binder was assayed against ScAbp1 in the same assay as above.
How it was run: as §1

Binder | SPOT peptide array binding signal intensity
RKNRAPPQRPRFNRE | 369

The binders below were run against ScBbc1 in the same assay as above.
How it was run: as §1

Binder | SPOT peptide array binding signal intensity
RKNRAPPQRPRFNRE | 290

These binders were tested against ScBem1-D1 in the same assay as above.
How it was run: as §1

Binder | SPOT peptide array binding signal intensity
RKNRAPPQRPRFNRE | 112

Each binder was assayed against ScBzz1-D1 in the same assay as above.
How it was run: as §1

Binder | SPOT peptide array binding signal intensity
RKNRAPPQRPRFNRE | 46

The binders below were run against ScBzz1-D2 in the same assay as above.
How it was run: as §1

Binder | SPOT peptide array binding signal intensity
RKNRAPPQRPRFNRE | 26

The binders below were run against ScCyk3 in the same assay as above.
How it was run: as §1

Binder | SPOT peptide array binding signal intensity
RKNRAPPQRPRFNRE | 88

The binders below were run against ScFus1 in the same assay as above.
How it was run: as §1

Binder | SPOT peptide array binding signal intensity
RKNRAPPQRPRFNRE | 209

These binders were tested against ScHof1 in the same assay as above.
How it was run: as §1

Binder | SPOT peptide array binding signal intensity
RKNRAPPQRPRFNRE | 2.5

The binders below were run against ScHse1 in the same assay as above.
How it was run: as §1

Binder | SPOT peptide array binding signal intensity
RKNRAPPQRPRFNRE | 761

What follows are binders tested against ScLsb1 in the same assay as above.
How it was run: as §1

Binder | SPOT peptide array binding signal intensity
RKNRAPPQRPRFNRE | 162

The binders below were run against ScLsb2 in the same assay as above.
How it was run: as §1

Binder | SPOT peptide array binding signal intensity
RKNRAPPQRPRFNRE | 196

Each binder was assayed against ScLsb3 in the same assay as above.
How it was run: as §1

Binder | SPOT peptide array binding signal intensity
RKNRAPPQRPRFNRE | 622

These binders were tested against ScLsb4 in the same assay as above.
How it was run: as §1

Binder | SPOT peptide array binding signal intensity
RKNRAPPQRPRFNRE | 34.5

These binders were tested against ScMyo3 in the same assay as above.
How it was run: as §1

Binder | SPOT peptide array binding signal intensity
RKNRAPPQRPRFNRE | 8.5

What follows are binders tested against ScMyo5 in the same assay as above.
How it was run: as §1

Binder | SPOT peptide array binding signal intensity
RKNRAPPQRPRFNRE | 10

The binders below were run against ScNbp2 in the same assay as above.
How it was run: as §1

Binder | SPOT peptide array binding signal intensity
RKNRAPPQRPRFNRE | 4060

These binders were tested against ScPex13 in the same assay as above.
How it was run: as §1

Binder | SPOT peptide array binding signal intensity
RKNRAPPQRPRFNRE | 128

The binders below were run against ScRvs167 in the same assay as above.
How it was run: as §1

Binder | SPOT peptide array binding signal intensity
RKNRAPPQRPRFNRE | 192

The binders below were run against ScSho1 in the same assay as above.
How it was run: as §1

Binder | SPOT peptide array binding signal intensity
RKNRAPPQRPRFNRE | 979

These binders were tested against ScSla1-D1-D2 in the same assay as above.
How it was run: as §1

Binder | SPOT peptide array binding signal intensity
RKNRAPPQRPRFNRE | 1390

These binders were tested against ScSla1-D3 in the same assay as above.
How it was run: as §1

Binder | SPOT peptide array binding signal intensity
RKNRAPPQRPRFNRE | 30.2

The binders below were run against SpAbp1-D1 in the same assay as above.
How it was run: as §1

Binder | SPOT peptide array binding signal intensity
RKNRAPPQRPRFNRE | 634

The binders below were run against SpBbc1 in the same assay as above.
How it was run: as §1

Binder | SPOT peptide array binding signal intensity
RKNRAPPQRPRFNRE | 25.5

What follows are binders tested against SpBzz1-D1 in the same assay as above.
How it was run: as §1

Binder | SPOT peptide array binding signal intensity
RKNRAPPQRPRFNRE | 707

Each binder was assayed against SpBzz1-D2 in the same assay as above.
How it was run: as §1

Binder | SPOT peptide array binding signal intensity
RKNRAPPQRPRFNRE | 23

The binders below were run against SpCyk3 in the same assay as above.
How it was run: as §1

Binder | SPOT peptide array binding signal intensity
RKNRAPPQRPRFNRE | 9.5

Each binder was assayed against SpHof1 in the same assay as above.
How it was run: as §1

Binder | SPOT peptide array binding signal intensity
RKNRAPPQRPRFNRE | 200

The binders below were run against SpHof1-2 in the same assay as above.
How it was run: as §1

Binder | SPOT peptide array binding signal intensity
RKNRAPPQRPRFNRE | 13.5

What follows are binders tested against SpHof1-3 in the same assay as above.
How it was run: as §1

Binder | SPOT peptide array binding signal intensity
RKNRAPPQRPRFNRE | 286

These binders were tested against SpHse1 in the same assay as above.
How it was run: as §1

Binder | SPOT peptide array binding signal intensity
RKNRAPPQRPRFNRE | 253

These binders were tested against SpLsb1 in the same assay as above.
How it was run: as §1

Binder | SPOT peptide array binding signal intensity
RKNRAPPQRPRFNRE | 190

What follows are binders tested against SpLsb4 in the same assay as above.
How it was run: as §1

Binder | SPOT peptide array binding signal intensity
RKNRAPPQRPRFNRE | 707

What follows are binders tested against SpMyo1 in the same assay as above.
How it was run: as §1

Binder | SPOT peptide array binding signal intensity
RKNRAPPQRPRFNRE | 14

The binders below were run against SpNbp2 in the same assay as above.
How it was run: as §1

Binder | SPOT peptide array binding signal intensity
RKNRAPPQRPRFNRE | 307

What follows are binders tested against SpPex13 in the same assay as above.
How it was run: as §1

Binder | SPOT peptide array binding signal intensity
RKNRAPPQRPRFNRE | 32

Each binder was assayed against SpRvs167 in the same assay as above.
How it was run: as §1

Binder | SPOT peptide array binding signal intensity
RKNRAPPQRPRFNRE | 67.8

Each binder was assayed against SpSla1-D1-D2 in the same assay as above.
How it was run: as §1

Binder | SPOT peptide array binding signal intensity
RKNRAPPQRPRFNRE | 48

These binders were tested against SpSla1-D3 in the same assay as above.
How it was run: as §1

Binder | SPOT peptide array binding signal intensity
RKNRAPPQRPRFNRE | 7
